# Screens: PubChem BioAssay, National Center for Advancing Translational Sciences (NCATS)
# Rows were chosen to be rich in hits. Some 4.5% of all compounds tested hit in one or more screens of this group.
# NTMT1 inhibitor: Primary qHTS for Inhibitors of N-terminal methyltransferase 1 (NTMT1): MTaseGlo Assay. Potency, µM (top dose mostly 114 µM), inactives show at the top dose activity change, negative = inhibition, most hits filed as inhibitors. N-terminal Xaa-Pro-Lys N-methyltransferase 1 (Homo sapiens), Q9BV86. AID 1645870, 2021. NTMT1 MTase-Glo SAH luminescence, purified enzyme. actives 2.5% (n = 59,000);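 further: potency means the concentration at half of the fitted maximal effect; plate controls were DMSO vehicle for no effect and no enzyme for full effect; nearly all actives have a fitted effect of over 65% in size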
# Target sequence (Q9BV86 whole entry, looked up): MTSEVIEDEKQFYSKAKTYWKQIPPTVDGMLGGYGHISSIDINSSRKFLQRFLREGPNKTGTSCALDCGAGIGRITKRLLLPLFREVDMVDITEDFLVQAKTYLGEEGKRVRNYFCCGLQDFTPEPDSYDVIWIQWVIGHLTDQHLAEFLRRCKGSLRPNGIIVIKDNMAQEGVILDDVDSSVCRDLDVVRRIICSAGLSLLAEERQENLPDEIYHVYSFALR
# HTT prom inh: Primary qHTS for Identification of Small Molecule Inhibitors of Huntingtin Promoter Activity; HEK293 HTT promoter firefly luciferase reporter, 24 h; Potency, µM (highest dose often 57.5 µM), for the others: at the highest dose activity change, negative = inhibition, usual class: inhibitors; actives 0.93% (n = 48,000); further: potency means the concentration at half of the fitted maximal effect; nearly all actives have a fitted effect of over 50% in size
#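 HEK293 cells carrying firefly luciferase reporters were seeded at 2,500 per well in Opti-MEM and cultured for 24 h. They were then treated with compounds at up to 57.5 uM final for 24 h at 37 degrees C before Dual-Glo luminescence readout.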
# HTT-AS promoter: Primary qHTS for Identification of Small Molecule Activators of Huntingtin-Antisense Promoter Activity; HEK293 HTT-AS promoter firefly luciferase reporter, 24 h; response scale: percent change from vehicle, -100% = no light; Potency, µM (doses to about 57.5 µM), inactives show top-dose activity change, positive = activation, hits mostly activators; actives 0.24% (n = 48,000); AID 1508624, 2021; further: potency means the concentration at half of the fitted maximal effect; nearly all actives have a fitted effect of over 55% in size
#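 HEK293 luciferase promoter-reporter cells (2,500/well) plated 24 h, then compounds added at up to 57.5 uM final for 24 h at 37 °C. Firefly luminescence by Dual-Glo, normalized to vehicle (0%) and zero RLU (-100%).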
# SKOV3 invasion: Primary qHTS assay for Inhibitors of ovarian cancer metastasis using an organotypic tumor microenvironment (TME) model; actives 0.1% (n = 46,000); SKOV3ip1-GFP adhesion/invasion on 3D omental model, fluorescence; Potency, µM (top dose mostly 45.8 µM), for inactives: top-dose activity change, negative = inhibition, actives largely listed as inhibitors;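 further: potency means the concentration at half of the fitted maximal effect; plate controls were DMSO wells for no effect and tomatine positive control wells for full effect; nearly all actives have a fitted effect of over 65% in size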
#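 Adhesion/invasion was scored as fixed GFP-labeled SKOV3ip1 cell counts (488/509 nm), normalized to DMSO and tomatine controls. Cancer cells in serum-free medium, with four compound doses (0.36-46 umol/L), sat 2 hr at RT then 16 hr at 37 C on a 48 hr fibroblast/mesothelial/ECM culture.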
# GPR32 ag: qHTS for Agonists of Human Resolvin D1 Receptor DRV1 | CHO-K1 GPR32 beta-arrestin PathHunter luminescence, 90 min; zero percent set by DMSO-only wells | activation, % at 76.9 µM | actives 2.5% (n = 48,000);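 active means activation of at least 60% and not above a set upper limit, about 1 call in 100 departs from these limits; inconclusive means activation of 40% to 60%, or above that upper limit; inactive means activation under 40%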; further: 0% is about no effect
# Target sequence (O75388 whole entry, looked up): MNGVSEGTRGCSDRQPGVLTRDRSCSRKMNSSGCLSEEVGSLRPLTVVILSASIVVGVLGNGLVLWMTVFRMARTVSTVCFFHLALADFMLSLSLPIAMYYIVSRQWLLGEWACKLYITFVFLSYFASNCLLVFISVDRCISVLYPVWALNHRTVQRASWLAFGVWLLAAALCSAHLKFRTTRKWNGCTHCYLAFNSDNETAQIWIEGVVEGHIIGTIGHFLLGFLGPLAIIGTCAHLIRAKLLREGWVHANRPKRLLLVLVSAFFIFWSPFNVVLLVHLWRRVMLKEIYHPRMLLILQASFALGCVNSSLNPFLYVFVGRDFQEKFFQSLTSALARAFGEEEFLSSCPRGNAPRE
#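 Cells are plated overnight, treated with compounds in DMSO for 90 minutes at 37 °C, and developed with PathHunter detection reagent for 1 hour before luminescence is read; signal reflects beta-arrestin binding to GPR32 in engineered CHO-K1 cells.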
# An asterisk follows results filed as active; i = inactive; ? = inconclusive; / = not tested or not shown; ! = not active in a repeat; [ ] = remark or other dose. Unless noted, the call rests on the fitted dose curve; in most records, active means well fitted curve in the direction sought with a large enough effect; inconclusive means small, poorly fitted or top-dose-only effect, or another doubt; inactive means no such curve, though single readings can be large; an effect the other way counts as inactive or inconclusive.
SMILES,NTMT1 inhibitor,HTT prom inh,HTT-AS promoter,SKOV3 invasion,GPR32 ag
CCOC(=O)c1ccc(NC(=O)Cn2ncc3c(C)n(Cc4ccccc4F)c(C)c3c2=O)cc1,1%,4%,-1%,-12%,-9
O=C(Nc1nc2ccc(F)cc2s1)c1nc(S(=O)(=O)Cc2ccccc2)ncc1Cl,6%,?,-46%,?,91*
CC(C)c1ccc(Cn2ccc3c4c(N)nc(NC5CC5)nc4ccc32)cc1,25µM*!,-19%,-26%,?,/
COc1ccc(C(=O)Nc2ccc3nc4n(c(=O)c3c2)CCCCC4)cc1OC,4%,-5%,-2%,2%,11
CC1CCN(S(=O)(=O)c2ccc(C(=O)Nc3nc4ccc(F)cc4s3)cc2)CC1,18%,-23%,-24%,-4%,-9
COCCNC(=O)C1=CC(c2ccc3c(c2)OCO3)=NS(=O)(=O)N1C,7%,-15%,-17%,3%,-5
C=CC(=O)Nc1cccc(Nc2nc(Nc3ccccc3)ncc2C)c1,45µM*,/,/,/,/
CC(=O)c1cc2c(s1)c1cnn(Cc3ccccc3F)c(=O)c1n2C,7%,/,/,/,/
Fc1cccc(-c2nc(-c3ccncc3)no2)c1,-3%,40%,4µM*,2%,-5
O=C(c1cc(-c2cccc(Cl)c2)on1)N1CCCCC1,/,/,/,23%,66*
CCCCC(=O)Oc1ccc2oc(-c3ccc(OC)cc3)cc(=O)c2c1,15%,89%,2µM*,-1%,-6
CCOc1ccc(-n2c(SCC(=O)N3CCCCCC3)nc3c([nH]c4ccccc43)c2=O)cc1,?,-4%,-10%,i,-3
O=C(CN(c1cccc(C(F)(F)F)c1)S(=O)(=O)c1ccccc1)Nc1cccc(Cl)c1,7%,28µM*,-40%,-29%,22
CCCCCNC(=O)C(=O)NCC(c1ccc2c(c1)OCO2)N1CCOCC1 (stereo not given),14%,-6%,-12%,i,-10
Cc1cccc(N2CCN(C(=O)C3CCN(c4ncnc5c4nc4n5CCCCC4)CC3)CC2C)c1 (stereo not given),-6%,25µM*,-76%,-18%,12
Cn1c(=O)c2sccc2n2c(CCCC(=O)Nc3ccc(Oc4ccc(Cl)cc4)cc3)nnc12,8%,40µM*,-27%,-1%,-4
COc1ccccc1Nc1ncc2c(n1)CCN(CC(C)C)C2,-4%,29%,13µM*,-4%,-4
COc1ccccc1N1CCN(c2ncnc3c2nc2n3CCCC2)CC1,?,?,-33%,i,63*
CCN(CC)CCCNC(=O)c1ccc2c(c1)sc1nc(-c3ccc(C)cc3)cn12,50µM*,-3%,-16%,?,-8
Cc1ccc(C)c(NC(=O)Cn2c(=O)oc3cc(S(=O)(=O)NCc4ccccc4)ccc32)c1,11%,?,-33%,2%,72*
COc1ccccc1CNc1ncnc2c1nc1n2CCCC1,-12%,-27%,-8%,i,16
CCOC(=O)C1=C(C)NC(C)=C(C(=O)OC)C1c1cccc([N+](=O)[O-])c1 (stereo not given),-3%[57.5 µM],-14%,-23%,/,-28
CC1CCN(S(=O)(=O)c2nnc(NC(=O)c3cccc(F)c3)s2)CC1,24%,-29%,-29%,3%,43
CCCCn1c(NCc2cc(Cl)ccc2O)nc2ccccc21,21%,?,-37%,i,102*
CNCc1ccc(-c2[nH]c3cc(F)cc4c3c2CCNC4=O)cc1,6.3µM*!,6%,-6%,-6%,/
SMILES,NTMT1 inhibitor,HTT prom inh,HTT-AS promoter,SKOV3 invasion,GPR32 ag
COc1cc2ncnc(Nc3ccc(O)cc3)c2cc1OC,-11%[57.5 µM],/,/,/,/
COc1cccc(Cn2c(=O)cc(C)c3c(C)nn(C)c32)c1,?,?,-31%,-4%,79*
Cc1nc2nc(NCc3cccc(Cl)c3)[nH]n2c(=O)c1Cc1ccccc1,3%,-10%,16%,2%,-1
O=C(CSc1nnc(NC(=O)Nc2ccccc2)s1)Nc1cccc(F)c1,6%,22%,?,i,33
COC(=O)c1c(NC(=O)c2nc(SCc3ccc(C)cc3)ncc2Cl)sc2c1CCCC2,-13%,5%,10%,-6%,-8
CC(C)(CC(=O)OCC(=O)Nc1ccc(F)c(Cl)c1)CC1=NS(=O)(=O)c2ccccc2N1,-20%,?,-39%,8%,115*
CCOc1ccc(NC(=O)Cn2c(=O)oc3cc(S(=O)(=O)N4CCC(C)CC4)ccc32)cc1,4%,10µM*,-49%,1%,117*
CC(C)(CC(=O)OCC(=O)Nc1ccccc1F)CC1=NS(=O)(=O)c2ccccc2N1,-7%,?,-31%,i,112*
CCC(C)NC(=O)CCc1c(C)nc2cc(-c3ccc(OC)cc3OC)nn2c1C (stereo not given),?,-9%,-3%,i,-3
CCCCCOc1ccc(-c2cc(-c3ccc(C(=O)N[C@H]4C[C@@H](O)[C@@H](O)NC(=O)C5[C@@H](O)[C@@H](C)CN5C(=O)C([C@H](O)CC(N)=O)NC(=O)C([C@H](O)[C@@H](O)c5ccc(O)c(OS(=O)(=O)O)c5)NC(=O)C5C[C@@H](O)CN5C(=O)C([C@@H](C)O)NC4=O)cc3)no2)cc1 (stereo not given in full),1%[29.8 µM],/,/,/,/
CC(=O)NC(CS)C(=O)O (stereo not given),9%,1%,-9%,-23%,/
CC(C)c1ccc(Nc2cc(C(=O)NCCc3ccccc3)c3ccccc3n2)cc1,-18%,-7%,-18%,i,85*
Nc1c(C(=O)Nc2cccc(Cl)c2)sc2nc3c(cc12)CN(Cc1ccccc1)CC3,11%,-23%,1%,-17%,61*
Cc1cc(NC(=O)CN(C)S(=O)(=O)c2ccc3c(c2)CCCC(=O)N3)ccc1Br,17%,25µM*,-50%,i,49
Cc1nc2cc(-c3ccccc3)nn2c(C)c1CCC(=O)N1CCN(c2ccccc2)CC1,11%,2.5µM*,-67%,i,0
COc1ccccc1Nc1ncc2c(n1)CCN(Cc1cc(F)cc(F)c1)C2,1%,?,-15%,-9%,21
Cc1cc(C)n2nc(SCC(=O)Nc3cccc(C(F)(F)F)c3)nc2n1,-12%,?,-33%,i,61*
